# Source: PubChem (National Center for Advancing Translational Sciences (NCATS))
# The sample as a whole holds a higher share of hits than the screen did.
# MARV entry inh: qHTS for inhibitors of binding or entry into cells for Marburg Virus. 1.8% of 300,000 active. Potency, µM (top dose mostly 37.8 µM), hits mostly inhibitors. Marburg virus pseudotyped entry inhibition, cell reporter; calls by dose curve; tested in HEK293 cells
# Cycloheximide cs: Cycloheximide Counterscreen for Small Molecule Inhibitors of Shiga Toxin. 12% of 300,000 active. cell reporter, cycloheximide protein synthesis inhibition counterscreen. max response, %; in the data active = max response mostly above about 13%, no sharp cut-off; inactive = mostly below about 14%; also: read at 38.3 µM for the half of the compounds with a filed dose
# Shiga toxin inh: A qHTS for Small Molecule Inhibitors of Shiga Toxin | AID 2315, 2010 | Vero cells, Shiga toxin protein synthesis inhibition reporter | inhibition, % at 38.7 µM | 9.2% of 290,000 active; in the data active = inhibition mostly above about 28%, no sharp cut-off; inactive = mostly below about 43%
# AMA1 RON2 block: qHTS for Inhibitors of AMA1-RON; Towards Development of Antimalarial Drug Lead: Primary Screen. AlphaScreen AMA1-biotinylated RON2 peptide binding. Potency, µM (doses to about 58.2 µM), most hits filed as inhibitors. 0.2% of 360,000 active. AID 720542, 2013; active = well fitted inhibition curve with a large enough effect; inconclusive = small, poorly fitted or top-dose-only effect; inactive = no such curve, though single readings can be large or run the other way; also: nearly all actives have a fitted effect of over 45% in size
#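 AMA1 (3D7) with his tag at 25 nM final met compounds first, then biotinylated RON2 peptide at 25 nM; detection used donor plus acceptor beads, 10 µg/mL apiece, read by AlphaScreen after 30 min at room temperature.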
# LASV entry inh: qHTS for Inhibitors of binding or entry into cells for Lassa Virus; Lassa virus pseudotype entry inhibition, cell reporter; Potency, µM (top dose mostly 37.9 µM), actives largely listed as inhibitors; 1.2% of 300,000 active; AID 540256, 2011; calls by dose curve; tested in HEK293 cells; also: nearly all actives have a fitted effect of over 50% in size
# Numbers stand for hits; . = inactive; ? = inconclusive; / = no result given; + = active, no number; ! = not active in a repeat; [ ] = remark or other dose.
SMILES,MARV entry inh,Cycloheximide cs,Shiga toxin inh,AMA1 RON2 block,LASV entry inh
CCc1ccccc1Nc1nc(N)nc(COC(=O)c2cccn2C)n1,8.2µM,30,.,.,?
Clc1ccccc1OCc1nnc(-c2ccccc2Br)o1,.,52,120,.,?
CCOC(=O)C1CCC(CN(Cc2ccc(OC)cc2)S(=O)(=O)c2ccc(F)c(C(=O)Nc3ccc(C)c(C)c3)c2)CC1 (stereo not given),/,/,/,/,.
COc1ccc(-c2cc3ccc(O)cc3oc2=O)cc1,/,36.8,74.5,.,/
O=c1oc2ccccc2cc1-c1ccc(O)cc1O,.,.,.,.,.
COc1cc(C(N)=O)cc(Br)c1OCc1ccccc1,.,.,.,.,.
O=C(Cn1c(=O)cnc2ccccc21)N1CCN(S(=O)(=O)c2cccc([N+](=O)[O-])c2)CC1,.,/,/,.,.
CCCSCCCNC(=O)C1CCN(c2nn3cc(-c4ccc(F)cc4)nc3s2)CC1,/,/,/,/,.
O=C(/C=C/c1cccs1)Nc1scc(-c2ccccc2)c1C(=O)O,?,44.2,91.5,.,?
CC1CC2(CC(CN(C3CCCCC3)C3CCCCC3)OC2=O)C(=O)O1 (stereo not given),/,/,/,.,/
Cc1nn(C)c(C(=O)N/N=C/c2cccc3ccccc23)c1Cl,.,10.7,42.9,.,?
COc1ccc(/C=N/Nc2nncn2N)cc1Br,?,22,/,.,?
CN(C)CC[C@H](c1ccc(Cl)cc1)c1ccccn1,5.6µM!,/,/,/,/
COc1cc(NC(=O)CCc2c(C)nc3c4c(C)cc(C)nc4nn3c2C)cc(OC)c1,.,/,/,/,.
O=S(=O)(Nc1ccc2c(c1)OCCO2)c1cccs1,.,54,83,.,.
CC1=CCC2C(=O)N(c3cccc(C(=O)Nc4ccccc4Cl)c3)C(=O)C2C1 (stereo not given),.,.,.,.,.
O=C(Nc1nc(-c2ccccn2)cs1)c1ccc2c(c1)OCCO2,/,44,62,.,/
Fc1ccc(-c2noc(-c3ccc4c(c3)CCO4)n2)cc1,?,56,77,.,10µM
CCOc1ccc(OCC(=O)Nc2c(C(=O)Nc3ccc(C)cc3)oc3ccccc23)cc1,.,/,/,/,.
Cn1c(SCc2ccccc2[N+](=O)[O-])nnc1-c1cccnc1,?,23.5,51.4,.,?
Cc1cccc(OCC(=O)Nc2ccccc2C(F)(F)F)c1,?,.,81,.,.
COCCNC(=O)CCn1c(=O)c2cc(OC)c(OC)cc2n(CC(=O)Nc2ccccc2OC)c1=O,.,/,/,/,.
Cn1c(N)c(C(=O)/C=C/c2ccccc2)c(=O)[nH]c1=O,?,48,69,.,.
CCOCCCNC(=O)C(c1ccccc1)N(Cc1cccs1)C(=O)c1ccc(NC(C)=O)cc1 (stereo not given),?,/,/,/,.
Cn1cc(/C=C2\SC(=S)N(NC(=O)c3ccccc3)C2=O)c2ccccc21,.,.,.,.,.
SMILES,MARV entry inh,Cycloheximide cs,Shiga toxin inh,AMA1 RON2 block,LASV entry inh
CN(C)c1ccc(CNC(=O)CN2C(=O)CCn3nc(-c4cn(C)c5ccccc45)cc32)cc1,/,/,/,/,.
COC(=O)Cn1c(=NC(=O)c2ccc3c(c2)OCCO3)sc2ccccc21,/,/,/,/,.
O=C(O)CCC(=O)Nc1ccccc1C(=O)NCCc1ccccc1,?,45,73,.[2.32 µM],.
Cc1ccc(/C=C/C(=O)N2CCCC(C)C2)cc1 (stereo not given),?,63.8,+,.,?
O/N=C(/c1ccccc1)c1cc2cc(Br)cc(Br)c2o1,?,.,.,.,.
CCN(CC)CCNc1ccnc2cc(Cl)ccc12,2.91µM,.,.,.,.
COc1ccc(N(C)C(=O)C2CCCN2S(=O)(=O)c2cccc3nsnc23)c(OC)c1 (stereo not given),/,.,.,.,/
O=C(Nc1ccc2nsnc2c1)c1cccs1,?,30.2,.,.,.
CCn1cc(Br)c(C(=O)Nc2nccs2)n1,.,26.8,72.8,.,.
COc1cccc(C(=O)O/N=C(\N)c2ccncc2)c1,?,47.0,71.5,.,.
CCOc1ccc(C(c2c(O)cc(C)n(CCOC)c2=O)N2CCN(c3ccccc3F)CC2)cc1 (stereo not given),/,/,/,/,.
O=c1c2oc3ccccc3c2n(Cc2ccc(Cl)cc2)c(=O)n1Cc1ccco1,/,/,/,/,.
CCn1c(C)cc(C=C2C(=O)c3ccccc3C2=O)c1C,13µM,62,82,.,?
CC1CC(C)CN(CC(=O)N2CCCc3c2c(=O)oc2ccc(OCc4ccccc4)cc32)C1 (stereo not given),10µM,.,.,.,?
CC12C=CC3(O1)C(C(=O)N(c1ccccc1)C3C(=O)NC1CCCC1)C2C(N)=O (stereo not given),.,.,.,.,.
O=C(O)CSc1nnc(NC(=O)c2ccc3c(c2)OCO3)s1,?,.,.,.,8.9µM
COc1cccc(NC(=S)N2c3ccccc3CC2C)c1 (stereo not given),.,19,.,.,.
COc1cccc(NC(=O)COc2ccc3c(c2)CCC3)c1,/,23.3,38.2,.,/
O=C(NCCCN1CCOCC1)c1ccccc1N1C(=O)[C@@H]2Cc3c([nH]c4ccccc34)C(c3cccc(Cl)c3)N2C1=O (stereo not given in full),/,.,.,.,/
CCOc1ccc(NC(=O)CC2C(=O)N(c3ccc(F)cc3)C(=O)N2Cc2ccc(OC)c(OC)c2)cc1 (stereo not given),.,/,/,/,.
CCc1ccc(OCC(=O)Nc2ccc(-c3nc4ccccc4o3)c(O)c2)cc1,?,.,.,.,.
COc1ccc(-c2c(-c3cc(OC)cc(OC)c3)n(C)c3ccc(Br)cc23)cc1,/,/,/,.,/
CC(=O)c1cccc(NC(=O)Nc2ccc3c(c2)CCC3)c1,.,35.2,40.7,.,.
O=C(NC1CCCCC1)c1cc(-c2ccc(O)cc2)on1,.,33,71,.,.
O=C(N/N=C1\CCc2ccccc21)c1ccncc1,.,46.2,56.0,.[11.6 µM],.
SMILES,MARV entry inh,Cycloheximide cs,Shiga toxin inh,AMA1 RON2 block,LASV entry inh
COc1cc(C2NC(=O)C(C#N)=C(Nc3cccc(C)c3)S2)ccc1O (stereo not given),/,.,.,.,/
CCOc1ccc(NS(=O)(=O)c2cccc(C(=O)NCC3(N(C)C)CCCCC3)c2)cc1,11µM,/,/,.,?
CCn1c(C)c(C)c2cc(C(=O)Nc3cccc(Cl)c3)ccc21,?,20.7,.,.,.
CCc1c(C)nc2c(-c3ccccc3)c(-c3ccccc3)[nH]n2c1=O,/,.,.,.,/
O=C(Nc1ccc(NC(=O)c2cccs2)cc1)c1ccc(Br)o1,.,.,.,.,.
CC(=O)c1ccc(NC(=O)c2ccc(N3CCCC3=O)cc2)cc1,.,/,/,.,.
Cc1ccc(C(=O)NC(=O)OCCn2c(C)cnc2[N+](=O)[O-])cc1,.,.,.,.,.
CCCN1C(=O)COc2ccc(C(=O)c3ccccc3C(=O)O)cc21,.,.,.,.,.
O=C(/C=C/c1ccco1)NC(=S)Nc1ccc(C(=O)O)cc1,.,23,52,.,.
CCOC(=O)c1cnc2c(ccc3ccccc32)c1Nc1ccccc1O,.,/,/,/,.
